The record followed here is PubChem BioAssay (NCATS).

Values joined by “and” are separate entries in the source; they are usually repeats but may differ in a detail not shown here. Identical values can stand only once. Records with an inconclusive call do not appear. Some structures have more than one record in an assay (separate samples or runs), and their calls can disagree. Active and inactive are the calls of the source. Calls follow the shape of the dose curve; as a rule, active = well fitted curve in the direction sought with a large enough effect; inconclusive = small, poorly fitted or top-dose-only effect, or another doubt; inactive = no such curve, though single readings can be large; an effect the other way counts as inactive or inconclusive.

The target of experiment [1] is Metallo-beta-lactamase type 2 (Klebsiella pneumoniae) (UniProt C7C422). The experiment in a line: qHTS to identify inhibitors of the New Delhi Metallo-beta-lactamase (NDM): assay validation screen against the NCATS LOPAC Collection (AID 1794843).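 Also: nitrocefin turnover by NDM-1 measured as 485 nm absorbance at plateau; series mostly up to about 38 µM.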 A digest of the protocol: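 NDM-1 at 2 nM final in 50 mM HEPES pH 7.0, 1 uM ZnSO4, 0.01% Tween20, preincubated with LOPAC compounds pinned in DMSO; 50 uM nitrocefin (stock) added. Hydrolysis read as absorbance at 485 nm in the plateau phase.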
On the technique in general: Quantitative high-throughput screening tests each substance at several concentrations.

Experiment [2] deals with Glutathione peroxidase 1 (Homo sapiens) (UniProt P07203). In words: Primary qHTS Assay for Inhibitors of Recombinant Selenoprotein Glutathione Peroxidase 1 (GPX1) (AID 1845191). Also: nearly all actives have a fitted effect of over 65% in size. Also: potency is read from the fitted curve at half-maximal effect. A digest of the protocol: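 GR-coupled assay: compounds preincubated 30 min at room temperature with GPX1, then reaction started with CHP; final 10 nM GPX1, 1 mM GSH, 0.5 mM CHP, 0.5 mM NADPH, 100 nM GR, 0.01% BSA, pH 7.5 Tris buffer. NADPH fluorescence (340/450 nm) read at 0 and 15 min.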

In experiment [3] the target is Phospholipid hydroperoxide glutathione peroxidase GPX4 (Homo sapiens) (UniProt P36969). The experiment in a line: Primary qHTS Assay for Inhibitors of Recombinant Selenoprotein Glutathione Peroxidase 4 (GPX4) (AID 1845192). Also: nearly all actives have a fitted effect of over 65% in size. Also: potency is read from the fitted curve at half-maximal effect. The method, boiled down: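 GR-coupled assay: recombinant GPX4 preincubated 30 min with compound at room temperature; final 200 nM GPX4, 1 mM GSH, 0.5 mM cumene hydroperoxide, 0.5 mM NADPH, 100 nM GR, 0.01% BSA, pH 7.5 Tris. NADPH fluorescence (340/450 nm) read at 0 and 15 min.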

The nature of experiment [4]: Quantitative High-Throughput drug screen in 47 multiple myeloma cell lines against the NCATS MIPE library collection: FR4_PLB cell viability assay (AID 1918924; also: nearly all actives have a fitted effect of over 35% in size; also: potency is read from the fitted curve at half-maximal effect). A digest of the protocol: (§1)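 Myeloma cell lines, 500 cells per well, exposed to MIPE 4.0 library compounds for 48 h at 37C, 5% CO2. Viability from ATP by CellTiter-Glo luminescence; normalised to DMSO (100%) and media-only (0%) wells.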

Experiment [5] can be described thus: Quantitative High-Throughput drug screen in 47 multiple myeloma cell lines against the NCATS MIPE library collection: Delta47_JCRB cell viability assay (AID 1918925; also: nearly all actives have a fitted effect of over 45% in size; also: potency is read from the fitted curve at half-maximal effect). A digest of the protocol: (§2)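 qHTS of the MIPE 4.0 collection: 500 myeloma cells/well, 48 h drug exposure at 37C in 5% CO2, then CellTiter-Glo for 5 min at room temperature before luminescence reading.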

Experiment [6] in a line: Quantitative High-Throughput drug screen in 47 multiple myeloma cell lines against the NCATS MIPE library collection: EJM_DSMZ cell viability assay (AID 1918926; also: nearly all actives have a fitted effect of over 30% in size; also: potency is read from the fitted curve at half-maximal effect). A digest of the protocol: as §2
Experiment [7] in a line: Quantitative High-Throughput drug screen in 47 multiple myeloma cell lines against the NCATS MIPE library collection: AMO1_DSMZ cell viability assay (AID 1918927; also: nearly all actives have a fitted effect of over 30% in size; also: potency is read from the fitted curve at half-maximal effect). A digest of the protocol: as §2
The nature of experiment [8]: Quantitative High-Throughput drug screen in 47 multiple myeloma cell lines against the NCATS MIPE library collection: ARP1_JJKsccF8 cell viability assay (AID 1918928; also: nearly all actives have a fitted effect of over 40% in size; also: potency is read from the fitted curve at half-maximal effect). The method, boiled down:
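Myeloma cells at 500 per well in 1536-well format treated with MIPE 4.0 library by pin transfer for 48 h at 37C, 5% CO2. Viability from ATP luminescence (CellTiter-Glo), normalized to DMSO (100%) and media-only (0%) wells.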

Experiment [9] in a line: Quantitative High-Throughput drug screen in 47 multiple myeloma cell lines against the NCATS MIPE library collection: ARD_JJKsccE7 cell viability assay (AID 1918929). A digest of the protocol:
as §2

A short description of experiment [10]: Quantitative High-Throughput drug screen in 47 multiple myeloma cell lines against the NCATS MIPE library collection: Karpas620_DSMZ cell viability assay (AID 1918959). Also: nearly all actives have a fitted effect of over 30% in size. Also: potency is read from the fitted curve at half-maximal effect. A digest of the protocol: as §1
For experiment [11], the target named is Luciferin 4-monooxygenase (Photinus pyralis) (UniProt P08659). In words: Primary firefly luciferase (FLuc) qHTS assay for identification of artifact compounds. (AID 1845220). Also: series mostly up to about 54 µM; nearly all actives have a fitted effect of over 60% in size. To be noted: outcome: dose series up to 54.1 µM unless noted. A digest of the protocol: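 Enzymatic FLuc inhibition assay: compounds pre-exposed to luciferin/ATP (10 uM each) for 15 min, then purified P. pyralis enzyme at 10 nM added. Read-out: luminescence at 5 min.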

For experiment [12], the system named is Nanoluciferase (engineered Oplophorus gracilirostris luciferase). The experiment in a line: Primary Nanoluciferase (NLuc) qHTS assay for identification of artifact compounds. (AID 1845222).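 Also: NLuc secreted into diluted conditioned medium of S16 cells; series mostly up to about 54 µM.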 A digest of the protocol: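 S16 cell supernatant NLuc, 1:55; cpds qHTS; 15 min RT dark; Nano-Glo substrate 1:100, 5 min; luminescence; Hill fit of % inhibition.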
Experiment [13] is described as follows: Primary redox qHTS assay for identification of artifact compounds. (AID 1845223). A digest of the protocol:
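Amplex Red (25 uM) and HRP (250 mU/mL) in HBSS, with compounds for 15 min, then 250 uM DTT for 30 min, room temperature, dark. Fluorescence 525/598 nm read; normalized to DMSO and 10 uM DA3003; Hill fit.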

Chain of Metallo-beta-lactamase type 2 (Klebsiella pneumoniae) (C7C422 whole entry, looked up): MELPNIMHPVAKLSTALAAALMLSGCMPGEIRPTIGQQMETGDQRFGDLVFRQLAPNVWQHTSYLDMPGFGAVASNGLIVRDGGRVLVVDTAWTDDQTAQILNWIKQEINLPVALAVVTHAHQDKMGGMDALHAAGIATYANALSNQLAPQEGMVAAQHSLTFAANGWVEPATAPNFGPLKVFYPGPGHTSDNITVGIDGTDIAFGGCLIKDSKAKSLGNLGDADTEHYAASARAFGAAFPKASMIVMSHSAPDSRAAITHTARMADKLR
Chain of Phospholipid hydroperoxide glutathione peroxidase GPX4 (Homo sapiens) (P36969 whole entry, looked up): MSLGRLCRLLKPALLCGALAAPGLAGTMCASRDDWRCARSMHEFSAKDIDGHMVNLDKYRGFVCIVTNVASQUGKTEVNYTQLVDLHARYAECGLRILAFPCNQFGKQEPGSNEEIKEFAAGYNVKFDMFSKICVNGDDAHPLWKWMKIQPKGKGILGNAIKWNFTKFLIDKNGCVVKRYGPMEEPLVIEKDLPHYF
Chain of Glutathione peroxidase 1 (Homo sapiens) (P07203 whole entry, looked up): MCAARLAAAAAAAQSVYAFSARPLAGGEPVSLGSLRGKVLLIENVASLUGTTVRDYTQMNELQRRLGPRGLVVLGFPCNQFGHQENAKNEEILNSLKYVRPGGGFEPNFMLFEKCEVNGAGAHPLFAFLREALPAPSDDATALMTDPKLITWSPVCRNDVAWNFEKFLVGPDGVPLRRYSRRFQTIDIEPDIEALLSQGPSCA

For `NCCc1c[nH]c2ccc(O)cc12`, in [1], the molecule was classed as inactive. The Potency entry in [2] and in [3] was “inactive” each time.
As to `CCCN1CCO[C@@H]2c3cc(O)ccc3OC[C@H]21`, the molecule was called inactive in experiment [1]. Besides, the Potency result in experiment [2] and in experiment [3] was “inactive” in each case.
Turning to `NC(N)=NOCCC(N)C(=O)O` (stereo unspecified), the result in [1] was inactive. The Potency entry in experiment [2] and in experiment [3] was “inactive” in each case.
For `Oc1ccc2c3c1O[C@H]1c4[nH]c5c(c4C[C@@]4(O)[C@@H](C2)N(CC2CC2)CC[C@]314)C[C@@]1(O)[C@H]2Cc3ccc(O)c4c3[C@@]1(CCN2CC1CC1)[C@H]5O4`, the molecule was called inactive in experiment [1]. In addition, the Potency entry in [2], in [3], in [4], in [5], in experiment [6] and in [7] was “inactive” each time. In addition, the Potency entry in experiment [8], in experiment [9] and in [10] was “inactive” each time.
As to `CN1C2CCC1CC(OC(=O)c1cc(Cl)cc(Cl)c1)C2` (stereo unspecified), the result in experiment [1] was inactive. Besides, the Potency result in [2] and in [3] was “inactive” each time.
As for `NCc1cc(=O)[nH]o1`, the molecule was called inactive in experiment [1]. In addition, the Potency result in experiment [2] and in [3] was “inactive” throughout.
`S=C(SSC(=S)N1CCCCC1)N1CCCCC1`: in experiment [2], the Potency is 12.8 µM (active).
With `c1ccc(CCCN2CCN(CCOC(c3ccccc3)c3ccccc3)CC2)cc1`, in experiment [1], the call was inactive. For the same molecule, the Potency result in experiment [2], in [3], in [9] and in experiment [10] was “inactive” in each case. In addition, the results for the Potency in experiment [4] and in experiment [5] were 23.5 µM (active) and 16.6 µM (active), respectively.
Consider `CC1=NN=C(c2ccc(N)cc2)c2cc3c(cc2C1)OCO3`, for which the outcome in experiment [1] was inactive. The Potency entry in experiment [2], in [3], in experiment [4], in experiment [5], in experiment [6] and in [8] was “inactive” in each case. The Potency in experiment [10] is 20.9 µM (active).
As to `COC(=O)c1cncn1C(C)c1ccccc1` (stereo unspecified), the Potency entry in experiment [2] and in experiment [3] was “inactive” throughout.
As for `Cc1cc(O)ccc1Cl`, the Potency result in experiment [2] and in experiment [3] was “inactive” each time.
As for `NC(CCP(=O)(O)O)C(=O)O` (stereo unspecified), the molecule was classed as inactive in experiment [1]. For the same molecule, the Potency entry in [2] and in [3] was “inactive” throughout.
Take `O=C(O)[C@@H]1CCN1`: the Potency result in [2] and in experiment [3] was “inactive” throughout.
Consider `O=C(O)C(Cl)Cl`, for which the Potency entry in experiment [2] was “inactive”.
`CCCN(CCC)C1CCc2ccc(O)cc2C1` (stereo unspecified): the result in [1] was inactive. Further, the Potency result in experiment [2] and in experiment [3] was “inactive” throughout.
On to `S=C(NC1CCCCC1)N1CCC(c2cnc[nH]2)CC1`, for which the outcome in experiment [1], in experiment [11], in experiment [12] and in experiment [13] was inactive. Also, the Potency result in [2] and in experiment [3] was “inactive” throughout.
Regarding `C=CCN1CC[C@]23CCCCC2[C@H]1Cc1ccc(O)cc13` (stereo partly specified), in experiment [1], the molecule was called inactive. For the same molecule, the Potency result in experiment [2] and in [3] was “inactive” in each case.
For `CC[C@@]1(O)C(=O)OCc2c1cc1n(c2=O)Cc2cc3ccccc3nc2-1`, in [1], the result was inactive. Besides, in experiment [2], the Potency entry was “inactive”. Besides, the Potency result in experiment [3] was “inactive and 9.04 µM (active)”; in experiment [4] it was 0.296 µM (active); in experiment [5], 0.0743 µM (active); in experiment [6] it was 0.209 µM (active); in [7], 0.0235 µM (active); in experiment [8], 0.118 µM (active). In experiment [10], the Potency is 0.418 µM (active).
In the case of `COc1ccc2c(c[n+](C)c3c4cc5c(cc4ccc23)OCO5)c1OC`, the outcome in experiment [1] was inactive. The Potency result in [2] and in [3] was “inactive” in each case. Also, the Potency is 4.18 µM (active) in experiment [4]; 9.35 µM (active) in experiment [5]; 2.96 µM (active) in [6]; 6.62 µM (active) in experiment [7]; 2.96 µM (active) in [8]; 5.9 µM (active) in [10].
